# About 410 targets per protein were measured; listed, in parts, are those with the strongest signals and a random draw of the rest.
# B1: rEtpA (Escherichia coli) (protein)
# chain: MNRIYKLKFDKRRNELVVVSEITTGVGNAKATGSVEGEKSPRRGVRAMALSLLSGMMIMAHPAMSANLPTGGQIVAGSGSIQTPSGNQMNIHQNSQNMVANWNSFDIGKGNTVQFDQPSSSAVALNRVVGGGESQIMGNLKANGQVFLVNPNGVLFGEGASVSTSGFVASTRDIKNDDFMNRRYTFSGGQKAGAAIVNQGELTTNAGGYIVLAADRVSNSGTIRTPGGKTVLAASERITLQLDNGGLMSVQVTGDVVNALVENRGLVSARDGQVYLTALGRGMLMNTVLNVSGVVEASGMHRQDGNIVLDGGDSGVVHLSGTLQADNASGQGGKVVVQGKNILLDKGSNITATGGQGGGEVYVGGGWQGKDSNIRNADKVVMQGGARIDVSATQQGNGGTAVLWSDSYTNFHGQISAKGGETGGNGGRVETSSHGNLQAFGTVSASAKKGKAGNWLLDSADITIVNGSNVSKTETTQSPPHTQFAPTAAGSAVSNTSINNRLNNGTSVTILTHRTRTGTAQGGNITVNAAINKSNGSDVNLTLQAGGNITVNNSITSTEGKLNVNLSGARTSNGSITISNNANITTNGGDITVGTTNTSNRVNISINNTTLNASNGNIQLTGTGTDSGILFAGNNRLTASNIALTGNSTSGNAINLTGTATLNATNNITLTGSSTSGNAINLKGNNTLTASNITLTGESTSGNAINLTDTTGTTTLNATNNITMQGTRVQIKHSNITAGNFALNATVAGSEISNTTLTATNNINLAAKTNSASSGVYLKDARITSTNGSITANGTATANGKATHLDGNVTLNASNGRIKLTGNGHGSASGILFAGNNRLTASNIALTGNSTSGNAINLTGTATLNATNDITLTGSSTSGNAINLTGTATLNATNNITLTGSSTSGNAINLKGNNTLTASNITLTGESTSGNAINLTDTTGTTTLNATNNITMQGTRVQIKHSNITAGNFALNATVAGSEISNTTLTATNNINLAAKTNSASSGVYLKDARITSTNGSITANGTATANGKATHLDGNVTLNASNGRIKLTGNGHGSASGILFAGNNRLTASNIALTGNSTSGNAINLTGTATLNATNDITLTGSSTSGNAINLTGTATLNATNNITLTGSSTSGNAINLKGNNTLTASNITLTGESTSGNAINLTDTTGTTTLNATNNITMQGTRVQIKHSNITAGNFALNATVAGSEISNTTLTATNNINLAAKTNSASSGVYLKDARITSTNGSITANGTATANGKATHLDGNVTLNASNGRIKLTGNGHGSASGILFAGNNRLTASNIALTGNSTSGNAINLTGTATLNATNDITLTGSSTSGNAINLTGTATLNATNNITLTGSSTSGNAINLKGNNTLTASNITLTGESTSGNAINLTDTTGTTTLNATNNITMQGTRVQIKHSNITAGNFALNATVAGSEISNTTLTATNNINLAAKTNSASSGVYLKDARITSTNGSITTNGTATANGKATHLDGNVTLNASNGRIKLTGNGHGSASGILFAGNNRLTASNIALTGNSTSGNAINLTGTATLNATNDITLTGSSTSGNAINLTGTATLNATNNITLTGSSTSGNAINLKGNNTLTASNITLTGESTSGNAINLTDTTGTTTLNATNNITMQGTRVQIKHSNITAGNFALNATVAGSEISNTTLTATNNINLAAKTNSASSGVYLKDARITSTNGSITANGTAPANDNATYLDGNVTLNASNGSIKLTGNGNGSTSGILFAGNNTLTASNITLTGNSEVYWQKLGPEQKLISEEDLNSAVDHHHHHH
# Columns and labels:
# Assay in all cases: glycan array binding signal (z-score within array); higher = stronger binding
# Conditions in all cases: glycan notation: IUPAC condensed, linker removed
# [1] = target: Fuc(a1-2)Gal(b1-3)GlcNAc(b1-3)[Gal(b1-4)GlcNAc(b1-6)]Gal(b1-4)Glc
# Summary of the method: (§1)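 The binding signal is a Z-score computed within each array and averaged over linkers. Arrays of the same protein sequence at different concentrations or buffers were also averaged together. Data originate from 3228 arrays in the Consortium for Functional Glycomics database, kept only where the protein sequence was available.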
# [2] = target: Fuc(a1-2)Gal(b1-4)[Fuc(a1-3)]GlcNAc(b1-2)[Fuc(a1-2)Gal(b1-4)[Fuc(a1-3)]GlcNAc(b1-4)]Man(a1-3)[Fuc(a1-2)Gal(b1-4)[Fuc(a1-3)]GlcNAc(b1-2)Man(a1-6)]Man(b1-4)GlcNAc(b1-4)GlcNAc
# Summary of the method: as §1
# [3] = target: Fuc(a1-2)[Gal(a1-3)]Gal(b1-3)GalNAc
# Summary of the method: as §1
# [4] = target: Fuc(a1-2)[Gal(a1-3)]Gal(b1-3)GalNAc(b1-3)Gal(a1-4)Gal(b1-4)Glc
# Summary of the method: as §1
# [5] = target: Fuc(a1-2)[GalNAc(a1-3)]Gal(b1-3)GlcNAc(b1-2)Man(a1-3)[Fuc(a1-2)[GalNAc(a1-3)]Gal(b1-3)GlcNAc(b1-2)Man(a1-6)]Man(b1-4)GlcNAc(b1-4)GlcNAc
# Summary of the method: as §1
# [6] = target: Fuc(a1-2)[GalNAc(a1-3)]Gal(b1-4)GlcNAc(b1-2)Man(a1-3)[Fuc(a1-2)[GalNAc(a1-3)]Gal(b1-4)GlcNAc(b1-2)Man(a1-6)]Man(b1-4)GlcNAc(b1-4)GlcNAc
# Summary of the method: as §1
# [7] = target: Fuc(a1-3)[Gal(b1-4)]GlcNAc(b1-3)GalNAc
# Summary of the method: as §1
# [8] = target: Fuc(a1-3)[Gal(b1-4)]GlcNAc(b1-6)GalNAc
# Summary of the method: as §1
# [9] = target: Fuc(a1-3)[Gal3S(b1-4)]GlcNAc
# Summary of the method: as §1
# Fuc(a1-4)GlcNAc = target: Fuc(a1-4)GlcNAc
# Summary of the method: as §1
# Gal(a1-2)Gal = target: Gal(a1-2)Gal
# Summary of the method: as §1
# Gal(a1-3)Gal = target: Gal(a1-3)Gal
# Summary of the method: as §1
# Gal(a1-3)Gal(b1-3)GlcNAc = target: Gal(a1-3)Gal(b1-3)GlcNAc
# Summary of the method: as §1
# [10] = target: Gal(a1-3)Gal(b1-3)GlcNAc(b1-2)Man(a1-3)[Gal(a1-3)Gal(b1-3)GlcNAc(b1-2)Man(a1-6)]Man(b1-4)GlcNAc(b1-4)GlcNAc
# Summary of the method: as §1
# Gal(a1-3)Gal(b1-4)Glc = target: Gal(a1-3)Gal(b1-4)Glc
# Summary of the method: as §1
# [11] = target: Gal(b1-3)GalNAc(b1-4)Gal(b1-4)Glc
# Summary of the method: as §1
# [12] = target: Gal(b1-3)GlcNAc(b1-3)Gal(b1-4)GlcNAc
# Summary of the method: as §1
# [13] = target: Gal(b1-4)GlcNAc(b1-2)Man(a1-3)[GlcNAc(b1-2)Man(a1-6)]Man(b1-4)GlcNAc(b1-4)GlcNAc
# Summary of the method: as §1
# [14] = target: Gal(b1-4)GlcNAc(b1-2)Man(a1-3)[GlcNAc(b1-4)][Gal(b1-4)GlcNAc(b1-2)Man(a1-6)]Man(b1-4)GlcNAc(b1-4)GlcNAc
# Summary of the method: as §1
# [15] = target: Gal(b1-4)GlcNAc(b1-2)Man(a1-6)Man(b1-4)GlcNAc(b1-4)GlcNAc
# Summary of the method: as §1
# [16] = target: Gal(b1-4)GlcNAc(b1-2)Man(a1-6)[Man(a1-3)]Man(b1-4)GlcNAc(b1-4)GlcNAc
# Summary of the method: as §1
# [17] = target: Gal(b1-4)GlcNAc(b1-2)[Gal(b1-4)GlcNAc(b1-6)]Man(a1-6)[GlcNAc(b1-4)][Gal(b1-4)GlcNAc(b1-2)Man(a1-3)]Man(b1-4)GlcNAc(b1-4)GlcNAc
# Summary of the method: as §1
# [18] = target: Gal(b1-4)GlcNAc(b1-3)Gal(b1-4)GlcNAc(b1-2)[Gal(b1-4)GlcNAc(b1-3)Gal(b1-4)GlcNAc(b1-6)]Man(a1-6)[Gal(b1-4)GlcNAc(b1-3)Gal(b1-4)GlcNAc(b1-2)Man(a1-3)]Man(b1-4)GlcNAc(b1-4)GlcNAc
# Summary of the method: as §1
# [19] = target: Gal(b1-4)GlcNAc(b1-3)Gal(b1-4)GlcNAc(b1-2)[Gal(b1-4)GlcNAc(b1-3)Gal(b1-4)GlcNAc(b1-6)]Man(a1-6)[Gal(b1-4)GlcNAc(b1-3)Gal(b1-4)GlcNAc(b1-2)Man(a1-3)]Man(b1-4)GlcNAc(b1-4)[Fuc(a1-6)]GlcNAc
# Summary of the method: as §1
# [20] = target: Gal(b1-4)GlcNAc(b1-3)Gal(b1-4)GlcNAc(b1-3)Gal(b1-4)GlcNAc(b1-3)Gal(b1-4)GlcNAc(b1-3)Gal(b1-4)GlcNAc(b1-2)[Gal(b1-4)GlcNAc(b1-3)Gal(b1-4)GlcNAc(b1-3)Gal(b1-4)GlcNAc(b1-3)Gal(b1-4)GlcNAc(b1-3)Gal(b1-4)GlcNAc(b1-6)]Man(a1-6)[Gal(b1-4)GlcNAc(b1-3)Gal(b1-4)GlcNAc(b1-3)Gal(b1-4)GlcNAc(b1-3)Gal(b1-4)GlcNAc(b1-3)Gal(b1-4)GlcNAc(b1-2)Man(a1-3)]Man(b1-4)GlcNAc(b1-4)[Fuc(a1-6)]GlcNAc
# Summary of the method: as §1
# [21] = target: Gal3S(b1-4)[Fuc(a1-3)]GlcNAc
# Summary of the method: as §1
binder,measurement,setting,value
B1,glycan array binding signal (z-score),[1],-0.058
same,glycan array binding signal (z-score),[2],-0.225
same,glycan array binding signal (z-score),[3],0.413
same,glycan array binding signal (z-score),[4],-0.241
same,glycan array binding signal (z-score),[5],-0.328
same,glycan array binding signal (z-score),[6],-0.09
same,glycan array binding signal (z-score),[7],-0.358
same,glycan array binding signal (z-score),[8],-0.192
same,glycan array binding signal (z-score),[9],-0.102
same,glycan array binding signal (z-score),Fuc(a1-4)GlcNAc,2.8
same,glycan array binding signal (z-score),Gal(a1-2)Gal,0.054
same,glycan array binding signal (z-score),Gal(a1-3)Gal,2.11
same,glycan array binding signal (z-score),Gal(a1-3)Gal(b1-3)GlcNAc,1.87
same,glycan array binding signal (z-score),[10],0.182
same,glycan array binding signal (z-score),Gal(a1-3)Gal(b1-4)Glc,-0.179
same,glycan array binding signal (z-score),[11],-0.272
same,glycan array binding signal (z-score),[12],-0.457
same,glycan array binding signal (z-score),[13],-0.408
same,glycan array binding signal (z-score),[14],-0.274
same,glycan array binding signal (z-score),[15],-0.376
same,glycan array binding signal (z-score),[16],0.021
same,glycan array binding signal (z-score),[17],-0.309
same,glycan array binding signal (z-score),[18],-0.106
same,glycan array binding signal (z-score),[19],-0.356
same,glycan array binding signal (z-score),[20],-0.351
same,glycan array binding signal (z-score),[21],-0.202

# From the supplement of paper PMC8728848
